# Results reported in the supplement of paper PMC6555819.
# Columns and labels:
# Experiment in all cases: PBM binding z-score (relative to random genomic background probes); higher = stronger binding; sequences stand for … in GC…GCGATTGACAGCGTAGAATGAAGG
# [1] = test system: FXR:RXRa (NR concentration 270 nM, RXRa partner concentration 90 nM)
# How it was run: (§1)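 On custom Agilent 4×180K arrays, double-stranded probes with 34-nt variable regions carried direct-repeat seeds, single-nucleotide variants, half-site ablations or random human genomic background. Ligand-free nuclear receptor dimers were applied for 1 h, and binding was read with antibodies against each partner (one per run). Binding z-scores come from regression-normalized fluorescence, with the random background probes as reference.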
# [2] = test system: LXRa:RXRa (NR concentration 270 nM, RXRa partner concentration 90 nM)
# How it was run: as §1
# [3] = test system: LXRa homodimer (NR concentration 270 nM)
# How it was run: as §1
# [4] = test system: LXRb:RXRa (NR concentration 270 nM, RXRa partner concentration 90 nM)
# How it was run: as §1
# [5] = test system: LXRb homodimer (NR concentration 270 nM)
# How it was run: as §1
# [6] = test system: PPARa:RXRa (NR concentration 270 nM, RXRa partner concentration 90 nM)
# How it was run: as §1
# [7] = test system: PPARg:RXRa (NR concentration 180 nM, RXRa partner concentration 90 nM)
# How it was run: as §1
# [8] = test system: PPARg:RXRa 270nM:90nM, anti-RXR (NR concentration 270 nM, RXRa partner concentration 90 nM)
# How it was run: as §1
# [9] = test system: PPARg:RXRa 30nM:10nM, anti-RXR (NR concentration 30 nM, RXRa partner concentration 10 nM)
# How it was run: as §1
# [10] = test system: PPARg:RXRa 90nM:30nM, anti-RXR (NR concentration 90 nM, RXRa partner concentration 30 nM)
# How it was run: as §1
# [11] = test system: PPARg:RXRa DBDmut IVT, anti-RXR (DBD mutation: RXRa K156A/R161A, NR concentration 270 nM, RXRa partner concentration 90 nM)
# How it was run: as §1
# [12] = test system: PPARg:RXRa IVT, anti-PPARg (NR concentration 270 nM, RXRa partner concentration 90 nM)
# How it was run: as §1
# [13] = test system: PPARg DBDmut:RXRa IVT, anti-PPARg (DBD mutation: PPARg1 K132A/R137A, NR concentration 270 nM, RXRa partner concentration 90 nM)
# How it was run: as §1
# [14] = test system: PPARg DBDmut IVT, anti-PPARg (DBD mutation: PPARg1 K132A/R137A, NR concentration 270 nM)
# How it was run: as §1
# [15] = test system: PPARg homodimer (NR concentration 180 nM)
# How it was run: as §1
# [16] = test system: PXR:RXRa (NR concentration 270 nM, RXRa partner concentration 90 nM)
# How it was run: as §1
# [17] = test system: PXR homodimer (NR concentration 270 nM)
# How it was run: as §1
# [18] = test system: RARa:RXR (NR concentration 270 nM, RXRa partner concentration 90 nM)
# How it was run: as §1
# [19] = test system: RARa homodimer (NR concentration 270 nM)
# How it was run: as §1
# [20] = test system: RARb:RXRa (NR concentration 270 nM, RXRa partner concentration 90 nM)
# How it was run: as §1
Sequence,PBM binding z-score [1],PBM binding z-score [2],PBM binding z-score [3],PBM binding z-score [4],PBM binding z-score [5],PBM binding z-score [6],PBM binding z-score [7],PBM binding z-score [8],PBM binding z-score [9],PBM binding z-score [10],PBM binding z-score [11],PBM binding z-score [12],PBM binding z-score [13],PBM binding z-score [14],PBM binding z-score [15],PBM binding z-score [16],PBM binding z-score [17],PBM binding z-score [18],PBM binding z-score [19],PBM binding z-score [20]
CCTATTAGTTGACCATAAGGGCAACCAAAGCTCG,1.06,0.507,0.675,0.965,0.552,0.948,0.604,0.461,0.262,0.51,0.357,0.63,0.3,0.552,1.72,1.18,1,1.47,2.44,1.62
TCAGATAGGTAAAAGGTGAAAGTCGGTGTGGTAA,2.12,1.87,0.408,2.01,0.00585,4.67,6.03,6.8,6.55,7.29,3.61,3.39,0.424,0.558,1.78,1.84,0.95,2.63,1.51,2.02
TCTTGTAGATCACCAGGTTAAGAAAGCTGGCCAA,0.657,0.602,-0.148,0.696,0.00375,1.47,0.304,2.21,3.04,2.67,2.51,1.98,-0.0157,0.181,0.18,0.513,-0.16,0.889,0.399,0.639
CCTACTGGTCCAAAAAGGTCATTGATGCCGATAA,3.82,4.66,3.95,4.54,1.21,4.72,1.53,2.98,0.82,2.04,0.397,1.54,0.257,0.0096,3.82,5.11,5.49,4.95,2.48,3.94
GGAACGAGGGCATTCGAGTTGAGAGCATGGCGAT,1.64,1.88,-0.277,0.172,-0.777,1.5,0.715,1.11,-0.289,0.498,3.26,2.42,-0.0251,-0.828,-0.126,3.24,0.951,0.847,-0.731,1.99
AGAATGAGGTTATTAAGATTAGGGAATTGCGGTC,1.47,1.57,0.419,1.24,0.178,2.61,1.17,1.57,0.697,1.37,2.99,2.43,1.23,0.542,1.01,1.02,0.66,1.52,0.918,1.47
ACAGACAGGTGAGTCAAGGTAACTCAGCTGGACG,1.06,-0.203,-0.155,-0.37,-0.551,0.333,0.647,-0.164,-0.257,-0.347,0.393,0.646,-0.696,-0.663,-0.248,0.238,-0.645,0.569,-0.253,0.669
ATCCCTAGGTAACCAAGTTCAGTGAATGCCGAAC,0.476,1.09,1.1,0.956,0.382,0.985,0.276,0.246,-0.161,-0.0393,-0.197,0.606,-0.0937,0.0123,0.495,2.03,1.88,0.847,0.816,1.25
CCTAGCAGGCCAGGGTCATTCAAGCATTTCGCTT,2.69,2.29,-0.0917,2.54,-0.65,3.66,0.697,1.82,-0.631,0.991,0.315,0.694,-0.751,-1.91,1.59,3.11,-0.0887,3.29,-0.222,2.57
ATCGAAGGGTCGTGAGGTGAGTATACAGAAAGGC,2.2,1.7,-0.107,1.58,0.162,3.34,1.74,1.77,0.78,1.23,-0.293,1.48,0.829,0.999,1.33,2,0.191,2.84,0.629,2.61
AGAACGAGAGCACGCTGAGTTGATAGCAGAGTAG,-0.802,-0.854,-0.51,-0.91,-1.27,-0.425,0.523,-0.601,-0.701,-0.842,0.0563,-0.2,-0.0826,-0.875,-0.952,-0.515,-0.415,-0.666,-1.23,-0.39
TCTAGTTGGTAAAAGGTCACACACTCGAAATGCG,5.62,5.67,4.26,5.25,1.91,5.95,8.69,8.46,8.09,9.72,3.1,5.1,1.72,2.8,5.34,5.37,2.68,6.35,5.12,4.93
TCTATTCGTTGAAGGGCAACCGACGAGTCCGTTT,0.909,1.05,0.235,1.05,0.752,1.25,0.0836,2.42,3.64,3.2,2,0.764,0.959,0.28,0.703,0.999,0.546,0.933,0.583,1.56
GCTAGCAGGCCATTTAGGTCACTCAATGACGGGC,0.265,-0.00867,-0.241,-0.158,-1.25,1.67,0.871,0.498,-0.134,0.454,1.71,2.41,-0.196,-1.01,-0.0591,0.564,0.12,0.658,-0.306,1.8
CTACCAACGTGAACAAGGTCGTTGATTACTATTC,0.409,0.657,0.667,1.48,0.184,1.22,0.42,0.167,-0.0638,0.0634,0.278,0.249,0.577,1.06,0.913,1.72,1,1.4,0.795,0.631
ACTTACGGGTCAACTAGGTTATAGCACGCGTATA,6.74,4.89,0.702,4.49,0.758,5.8,6.09,5.5,2.25,4.51,3.88,4.98,1.29,1.61,2.6,4.26,0.766,4.91,1.54,4.36
AATACAGGTTCATCGTAGGCCAGAGTACGCACAG,3.44,4.91,1.85,2.3,0.451,3.19,1.67,1.31,0.478,0.764,0.0837,0.966,1.55,1.09,0.907,3.55,1.4,2.46,0.533,1.8
TAGCCTAGGTCATGCGCGCCAGTATAGTGTCGGC,4.7,3.47,0.451,2.36,0.289,3.98,2.68,2.89,0.197,1.79,2,3.17,0.974,0.266,2.85,1.55,-0.618,2.62,-0.473,3.74
AGAATGAGGGTACCAAAGATCAGGGAAACGCTTG,-0.148,2.43,-0.475,0.326,-0.167,1.18,1.28,1.52,0.506,1.19,1.95,1.35,0.283,0.511,-0.237,-0.107,0.0728,0.253,0.0319,0.552
CCTACTTGGCCATTCAGAGGTCATTGATCATATG,3.12,4.37,6.52,4.31,1.21,3.83,0.976,2.46,0.88,1.77,1.47,1.52,1.11,0.893,2.19,4.93,1.5,4.54,1.18,3.13
CGTCAAAGTTCAAGGTAACATAACAGAAAGCAGC,6.08,5.39,2.7,3.37,1.22,4.67,4.56,5.16,2.16,3.9,0.0346,2.06,0.987,0.494,2.78,4.26,2.87,3.65,1.23,5.13
CCTGCTAGGTCAATGATCAGCTAAAGCAGCTCGC,2.71,1.96,-0.345,1.3,-0.139,2.62,1.98,2.46,0.000172,1.24,4.45,3.19,-0.369,-0.701,1.17,0.559,-0.751,1.13,-0.385,3.62
GATACAGGGTCAGCTATAGGCCAGAGTATGGAAA,4.11,2.57,-0.223,2.13,-0.306,4.24,3.43,3.17,0.857,2.08,1.05,2.31,0.261,0.123,1.68,2.14,-0.0446,3.35,0.261,4.02
GTACCAAGGTGAATAGGTCATTGATGAGTAGGCG,2.6,2.66,1.28,2.14,-0.295,3.87,3.39,3.52,1.55,2.85,3.17,4.04,0.503,0.284,4.15,2.62,0.883,4.41,1.5,3.56
CCGACTGGGGCATCAGGTTACCATAAGCCAGCCC,-0.188,0.277,-0.351,-0.136,-1.31,0.743,1.33,1.59,-0.0759,1.03,3.34,3.84,-0.621,-1.56,0.326,-0.505,-0.821,-0.109,-0.776,1.01
GGAACGAGGGCATTCGAGTTGATAGCCTGGCGAT,0.904,1.66,-0.751,0.0314,-0.65,1.42,0.665,0.992,-0.34,0.776,3.64,2.1,-0.256,-0.793,-0.188,4.04,1.57,1.58,-0.598,1.82
GCTGCTAGGTCAACTAATGGTCAGCTAAAGCTCG,3.23,2.87,0.268,2.02,0.0624,3.29,2.45,3.11,0.435,2.19,4.24,3.84,-0.334,-0.784,1.66,1.37,-0.568,2.35,-0.116,4.03
TAGCCTAGGTCATTCAGGGGCCGGTATAGAAAGC,4.65,3.59,1.03,2.73,1.63,3.57,1.87,2.46,0.494,1.41,1.8,2.62,0.426,-0.644,1.79,2.11,-0.0709,3.04,-0.178,3.79
CTCGAAACGTCGTGCTCAGGTGAGTATACCAAAC,-0.453,-0.656,-0.383,-0.688,-0.52,-0.553,-0.362,-0.781,-0.655,-0.34,-0.582,-0.171,-0.256,0.311,-0.393,-0.468,-0.608,-0.466,-0.557,-0.265
